Among the data in PubChem BioAssay (NCI) are growth values, retold here.

Common to all, as to test: NCI-60 one-dose screen, 48 h (100 = growth as untreated, 0 = no growth, -100 = all killed)
What all share (details): 10 µM unless noted

Test [1] has as its system NCI-H23 lung.
Test [2] has as its system NCI-H226 lung.
For test [3], the system named is NCI-H322M lung.
In test [4] the test system is HOP-62 NSCLC.
The subject of test [5] is NCI-H460 lung.
Test [6] has as its system 786-0 renal.
For test [7], the system named is DU-145 prostate.
The subject of test [8] is MDA-MB-231 breast.
Test [9] has as its system SF-268 CNS.
Test [10] relates to SF-539 CNS.
Test [11] concerns M14 melanoma.
Test [12] has as its system SNB-19 CNS.
The test system of test [13] is U251 CNS.
The test system of test [14] is SN12C renal.
Test [15] deals with SK-OV-3 ovarian.
The subject of test [16] is MDA-MB-435 melanoma.
The subject of test [17] is SW-620 colon.
Test [18] relates to HCT-116 colon.
For test [19], the system named is KM12 colon.
For test [20], the system named is UO-31 renal.

The panel holds about 83,000 compounds, 20% with a hit somewhere; the sample as a whole holds those more often.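 For each line, cells grew in 96-well plates with the test compound present at a single concentration for 48 hours.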 Values without a mark were called inactive. Calls of active or inactive are those of the source. How the source made its calls: active means growth percent below 10; inactive means the rest.

As to `NC(=O)NC(=O)CI`, the growth in test [1] is 95.5%; in [2], 95.1%; in test [3] it was 119%; in [4], 109%; in [5] it was 106%; in test [6], 88%. Also, the growth in [7] is 101%; in [8], 94.9%; in test [9] it was 101%; in test [10] it was 109%; in test [11], 88.7%; in [12], 86.3%. Also, the growth in test [13] was 94.7%; in test [14], 85%; in test [15] it was 111%; in test [16], 98.2%; in [17] it was 27.6%; in test [18], 36.8%. In addition, the growth in [19] was 107%.

With `O=c1[nH]c2cc(Cl)ccc2n1C1CCN(CCCC(c2ccc(F)cc2)c2ccc(F)cc2)CC1`, the growth in test [1] was 59.7%; in [2] it was 126%; in test [3] it was 78.1%; in [4], 67.2%; in test [5], -49.2% (active); in test [6], 11.5%. The growth is -0.502% (active) in [7]; 29.2% in [8]; 24.8% in [9]; 15.5% in test [10]; -52.2% (active) in test [11]; 73.8% in test [12]. Further, the growth in test [13] is 29.4%; in [14] it was 20.1%; in test [20], -48.3% (active); in test [15], 78.1%; in test [16] it was 18.2%; in test [17], -80.7% (active). Also, the growth in test [18] is 3.23% (active); in test [19] it was -94.6% (active).

In the case of `CNC(=O)Oc1cccc(N(C)C)c1`, the growth in [1] was 106%; in test [2] it was 93.3%; in test [3], 102%; in [4], 101%; in test [5], 105%; in test [6], 102%. For the same compound, the growth in [7] was 110%; in test [8] it was 93%; in test [9], 106%; in test [10], 100%; in [11], 107%; in test [12], 102%. The growth in [13] was 99.1%; in test [14], 94.6%; in test [20], 86.6%; in test [15] it was 99.7%; in test [16], 97.5%; in test [17] it was 104%. Moreover, the figures for the growth in test [18] and in test [19] were 113% and 104%, respectively.

In the case of `CN=C(NN)NN`, the growth in test [1] was 102%; in test [2] it was 109%; in test [3], 114%; in test [4] it was 135%; in test [5] it was 111%; in test [6], 103%. Besides, the growth is 111% in [7]; 120% in [8]; 103% in test [9]; 104% in test [10]; 105% in test [11]; 121% in test [12]. Also, the growth was 98.5% in test [13]; 113% in test [14]; 90.8% in test [20]; 110% in test [15]; 99.8% in test [16]; 107% in [17]. In addition, the results for the growth in [18] and in test [19] were 109% and 108%, respectively.

On to `Nc1ccc([N+](=O)[O-])c2c1Oc1ccccc1O2`, for which the growth in test [1] was 94.3%; in test [2] it was 87.4%; in [3] it was 93.9%; in test [4], 90.9%; in [5], 111%; in [6] it was 82.7%. The growth was 93.1% in [7]; 97% in [8]; 107% in [9]; 89.7% in [10]; 106% in test [11]; 80.8% in test [12]. For the same compound, the growth in [13] is 90.2%; in test [14], 98%; in test [20], 10%; in [15] it was 88.9%; in [16], 106%; in test [17], 104%. Besides, the figures for the growth in test [18] and in test [19] were 99.7% and 99.8%, respectively.

With `c1cnc2c(c1)ccc1ncccc12`, the growth in [1] was 121%; in test [2] it was 100%; in [3], 123%; in [4], 103%; in [5], 108%; in test [6] it was 105%. The growth in [7] was 107%; in [8], 108%; in [9] it was 96.4%; in [10], 106%; in test [11] it was 91%; in [12], 95.7%. Moreover, the growth was 105% in test [13]; 95.3% in test [14]; 93.2% in test [20]; 104% in [15]; 113% in test [16]; 144% in test [17]. Further, the results for the growth in [18] and in test [19] were 89.8% and 107%, respectively.

In the case of `O=C(O)CC(Br)C(=O)CBr` (centres undefined), the growth in [1] was 108%; in [2], 91.9%; in test [3], 100%; in test [4] it was 105%; in [5], 108%; in test [6], 99.1%. In addition, the growth in test [7] was 111%; in [8], 98.2%; in [9], 106%; in test [10] it was 95.3%; in test [11] it was 103%; in [12], 104%. For the same compound, the growth is 99.2% in test [13]; 107% in [14]; 86.1% in test [20]; 106% in test [15]; 108% in test [16]; 103% in test [17]. For the same compound, the results for the growth in test [18] and in test [19] were 100% and 111%, respectively.

As for `C[As](=O)(O)c1ccc(C(=O)O)cc1`, the growth in [1] is 110%; in test [2] it was 99.7%; in test [3], 115%; in test [4], 108%; in test [5], 112%; in test [6] it was 109%. In addition, the growth in test [7] is 109%; in [8], 102%; in test [9], 110%; in test [10] it was 102%; in test [11], 104%; in [12], 106%. For the same compound, the growth in test [13] was 89.5%; in test [14], 107%; in test [20] it was 93.2%; in [15], 106%; in [16] it was 98.4%; in [17] it was 105%. Besides, the growth in test [18] is 110%; in test [19], 111%.
